Some test systems named below: HCT-15 colon; HT29 colon; SNB-19 CNS; U251 CNS; PC-3 prostate; SK-MEL-5 melanoma; UACC-62 melanoma; LOX IMVI melanoma; SK-MEL-28 melanoma.
Common to all, as to experiment: NCI-60 one-dose screen, 48 h (100 = growth as untreated, 0 = no growth, -100 = all killed)
Conditions in all cases: 10 µM unless noted

This is part of a sample that, as a whole, favours compounds with a hit. Of some 83,000 tested, about 20% had one in any assay.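 For each line, cells grew in 96-well plates with the test compound present at a single concentration for 48 hours.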 A number with no mark means an inactive call. Calls of active or inactive are those of the source. How the source made its calls: active means growth percent below 10; inactive means the rest.

Take `N#Cc1c(-c2ccccc2)cc(-c2ccccc2)n(CC(=O)NO)c1=O`: the growth is 16.8% with HCT-15 colon; 33.5% with HT29 colon; 77% with SNB-19 CNS; 52.5% in the assay on U251 CNS; 34.9% in the assay on PC-3 prostate; 14.6% with SK-MEL-5 melanoma. Moreover, the growth in the assay on UACC-62 melanoma was 64.5%; in the assay on LOX IMVI melanoma, -90.5% (active); with SK-MEL-28 melanoma, 75.7%.

As to `O=C(NNC(=O)N1c2ccccc2C=Cc2ccccc21)c1ccc2ccccc2c1`, the growth was 95.4% in the assay on HCT-15 colon; 88.6% in the assay on HT29 colon; 95.3% in the assay on SNB-19 CNS; 92.6% in the assay with U251 CNS; 74.9% in the assay with PC-3 prostate; 92% in the assay on SK-MEL-5 melanoma. Further, the results for the growth in the assay with UACC-62 melanoma, in the assay on LOX IMVI melanoma and with SK-MEL-28 melanoma were 81.1%, 93.6% and 98.4%, respectively.

As to `Brc1ccc(-c2[nH]ncc2-c2c[nH]c3ccccc23)cc1`, the growth in the assay on HCT-15 colon was 94.9%; in the assay with HT29 colon it was 109%; with SNB-19 CNS it was 97%; in the assay with U251 CNS it was 93.9%; in the assay with PC-3 prostate, 77.4%; in the assay with SK-MEL-5 melanoma it was 100%. The growth with UACC-62 melanoma was 91.7%; in the assay with LOX IMVI melanoma it was 89.7%; in the assay with SK-MEL-28 melanoma, 107%.

Consider `FC(F)(F)c1cccc(-c2cn3c(ccc4ccccc43)n2)c1`, for which the growth in the assay with HCT-15 colon was 90.9%; with HT29 colon, 102%; in the assay on SNB-19 CNS, 100%; in the assay on U251 CNS, 86.9%; in the assay on PC-3 prostate, 83%; with SK-MEL-5 melanoma, 92.4%. In addition, the growth was 79.9% in the assay on UACC-62 melanoma, 90.1% in the assay on LOX IMVI melanoma and 115% in the assay on SK-MEL-28 melanoma.

On to `O=Nc1c(-c2cccc([N+](=O)[O-])c2)nc2ncccn12`, for which the growth in the assay with HCT-15 colon was 73.7%; in the assay with HT29 colon, 79.5%; in the assay on SNB-19 CNS it was 94.3%; in the assay on U251 CNS, 96.9%; in the assay on PC-3 prostate, 66.5%; in the assay with SK-MEL-5 melanoma, 96.2%. Also, the growth in the assay with UACC-62 melanoma is 92.8%; in the assay on LOX IMVI melanoma, 95.4%; in the assay on SK-MEL-28 melanoma it was 115%.

As for `Cc1csc(NC(c2ccccc2)c2c(C)nc3ccccn23)n1` (stereo not given), the growth was 100% in the assay on HCT-15 colon; 98% in the assay with HT29 colon; 93.5% in the assay on SNB-19 CNS; 94.7% in the assay with U251 CNS; 82.6% in the assay on PC-3 prostate; 99.6% in the assay with SK-MEL-5 melanoma. For the same compound, the growth in the assay with UACC-62 melanoma is 94.2%; with LOX IMVI melanoma, 96.5%; with SK-MEL-28 melanoma it was 110%.

With `CN(C)c1cccc2c(S(=O)(=O)/N=C(\N)Nc3nc4ccccc4s3)cccc12`, the growth in the assay on HCT-15 colon was 42.9%; in the assay on HT29 colon, 48.2%; in the assay on SNB-19 CNS, 53.6%; with U251 CNS, 55.4%; in the assay with PC-3 prostate it was 48.2%; in the assay on SK-MEL-5 melanoma it was 40.5%. Moreover, the growth in the assay on UACC-62 melanoma was 42.8%; in the assay on LOX IMVI melanoma it was 51.7%; with SK-MEL-28 melanoma, 78.9%.

As to `O=C(Nc1ccncc1)C(=O)c1cn(S(=O)(=O)c2ccc(Oc3ccccc3)cc2)c2ccccc12`, the growth was 88.6% in the assay with HCT-15 colon; 101% with HT29 colon; 98.6% with SNB-19 CNS; 94% with U251 CNS; 85.7% with PC-3 prostate; 98.2% in the assay with SK-MEL-5 melanoma. Moreover, the growth in the assay with UACC-62 melanoma was 79.1%; in the assay with LOX IMVI melanoma, 91.3%; with SK-MEL-28 melanoma, 110%.

As for `Oc1ccc2cc(Br)ccc2c1-c1c(O)ccc2cc(Br)ccc12`, the growth is 67.7% in the assay with HCT-15 colon; 11.2% in the assay with HT29 colon; 78.3% in the assay with SNB-19 CNS; 65% in the assay with U251 CNS; 42.1% in the assay on PC-3 prostate; 72.8% in the assay on SK-MEL-5 melanoma. Moreover, the growth in the assay with UACC-62 melanoma is 61.4%; in the assay with LOX IMVI melanoma it was 61.8%; in the assay with SK-MEL-28 melanoma, 65.5%.

As for `Cc1nc2cncc(C#Cc3cncc(C(=O)Nc4ccc(CN5CCN(C)CC5)c(C(F)(F)F)c4)c3)c2nc1C`, the growth was 8.31% (active) in the assay on HCT-15 colon; 3.88% (active) in the assay on HT29 colon; 49.7% in the assay with SNB-19 CNS; 36% with U251 CNS; 25.6% with PC-3 prostate; -18.1% (active) with SK-MEL-5 melanoma. For the same compound, the growth was -32% (active) in the assay with UACC-62 melanoma, -77.9% (active) in the assay on LOX IMVI melanoma and -8.83% (active) with SK-MEL-28 melanoma.

Turning to `COc1cc(NC(=O)SC2=NCCS2)cc(OC)c1`, the growth was 105% in the assay on HCT-15 colon; 103% in the assay on HT29 colon; 90.5% with SNB-19 CNS; 97.7% with U251 CNS; 93.6% in the assay on PC-3 prostate; 98.1% in the assay with SK-MEL-5 melanoma. For the same compound, the values for the growth with UACC-62 melanoma, in the assay with LOX IMVI melanoma and with SK-MEL-28 melanoma were 88.9%, 98.3% and 98.5%, respectively.

In the case of `O=C(Nc1cccc(-n2cc(-c3ccncc3)c(-c3ccc(Cl)c(O)c3)n2)c1)Nc1ccc(Cl)c(Cl)c1`, the growth with HCT-15 colon is 19.8%; in the assay on HT29 colon, 45.9%; with SNB-19 CNS, 30.3%; with U251 CNS it was 12.4%; in the assay on PC-3 prostate it was 5.43% (active); in the assay with SK-MEL-5 melanoma it was -40.2% (active). Moreover, the growth with UACC-62 melanoma is 14.9%; with LOX IMVI melanoma, 21.9%; in the assay on SK-MEL-28 melanoma it was 24.6%.

Consider `O=C(Nc1ccncc1)C(=O)c1cn(S(=O)(=O)c2ccc(Cl)cc2)c2ccccc12`, for which the growth in the assay on HCT-15 colon is 26.6%; with HT29 colon, 2.91% (active); in the assay with SNB-19 CNS it was 44.7%; with U251 CNS, 31.3%; with PC-3 prostate it was 41.7%; in the assay on SK-MEL-5 melanoma it was 17.1%. Also, the values for the growth in the assay with UACC-62 melanoma, with LOX IMVI melanoma and in the assay with SK-MEL-28 melanoma were 30.7%, 42.8% and 46.4%, respectively.

As for `Cc1ccc(CSC(=N)N)cc1C`, the growth was 116% with HCT-15 colon; 104% with HT29 colon; 98.7% with SNB-19 CNS; 111% in the assay with U251 CNS; 87.7% in the assay with PC-3 prostate; 105% with SK-MEL-5 melanoma. In addition, the growth in the assay with UACC-62 melanoma is 97.8%; in the assay on LOX IMVI melanoma, 91.9%; in the assay on SK-MEL-28 melanoma it was 111%.

`COc1cc(-c2nn(-c3cccc(NC(=O)Nc4ccc(Cl)c(C(F)(F)F)c4)c3)cc2-c2ccncc2)ccc1Cl`: the growth in the assay with HCT-15 colon was 9.91% (active); in the assay on HT29 colon, -0.5% (active); with SNB-19 CNS, 26.4%; in the assay with U251 CNS it was -20.9% (active); in the assay on PC-3 prostate it was -19% (active); with SK-MEL-5 melanoma, -65.3% (active). Besides, the growth was -43.8% (active) in the assay on UACC-62 melanoma, 1.06% (active) in the assay with LOX IMVI melanoma and 8.8% (active) with SK-MEL-28 melanoma.

Values taken from PubChem BioAssay (NCI).
